# In the supplement of paper PMC6555819:
# Tests used:
# Test in all cases: PBM binding z-score (relative to random genomic background probes); higher = stronger binding; sequences stand for … in GC…GCGATTGACAGCGTAGAATGAAGG
# [1] = system: FXR:RXRa (NR concentration 270 nM, RXRa partner concentration 90 nM)
# Method in brief: (§1)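 Antibodies against each partner of ligand-free nuclear receptor dimers (one per run) detected binding on custom Agilent 4×180K protein-binding microarrays after 1 h incubation. The double-stranded probes had 34-nt variable regions carrying direct-repeat seeds, single-nucleotide variants, half-site ablations and random human genomic background sequences. Binding z-scores, from regression-normalized fluorescence, use the random background probes as reference.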
# [2] = system: LXRa:RXRa (NR concentration 270 nM, RXRa partner concentration 90 nM)
# Method in brief: as §1
# [3] = system: LXRa homodimer (NR concentration 270 nM)
# Method in brief: as §1
# [4] = system: LXRb:RXRa (NR concentration 270 nM, RXRa partner concentration 90 nM)
# Method in brief: as §1
# [5] = system: LXRb homodimer (NR concentration 270 nM)
# Method in brief: as §1
# [6] = system: PPARg:RXRa (NR concentration 180 nM, RXRa partner concentration 90 nM)
# Method in brief: as §1
# [7] = system: PPARg:RXRa 270nM:90nM, anti-RXR (NR concentration 270 nM, RXRa partner concentration 90 nM)
# Method in brief: as §1
# [8] = system: PPARg:RXRa 30nM:10nM, anti-RXR (NR concentration 30 nM, RXRa partner concentration 10 nM)
# Method in brief: as §1
# [9] = system: PPARg:RXRa 90nM:30nM, anti-RXR (NR concentration 90 nM, RXRa partner concentration 30 nM)
# Method in brief: as §1
# [10] = system: PPARa:RXRa (NR concentration 270 nM, RXRa partner concentration 90 nM)
# Method in brief: as §1
Sequence,PBM binding z-score [1],PBM binding z-score [2],PBM binding z-score [3],PBM binding z-score [4],PBM binding z-score [5],PBM binding z-score [6],PBM binding z-score [7],PBM binding z-score [8],PBM binding z-score [9],PBM binding z-score [10]
CGAACTATGTCAAGGACAGTGAATCTCCGCACGC,0.0723,-0.232,-0.234,-0.456,-0.269,0.856,0.74,-0.213,0.259,
CAAACTAGGTCACGAAAGGTCAAAGTGGAATGAC,7.59,8.25,7.92,7.19,2.79,10.6,8.11,7.1,8.54,
ATCGAAGGGTCGAAGGTGAGTATACCCACCCGAA,1.3,1.26,-0.26,1.21,-0.316,2.73,3.11,1.08,2.47,
TCAGATAGGTAAAGGTGAAAGTCGAACGATATGA,0.962,1.49,-0.219,1.3,-0.401,2.56,3.99,4.4,4.3,
CCTTACGGGTCAGTGACAGGTTATAGCATTTGGA,4.29,3.37,0.351,2.96,-0.126,1.94,2.4,0.815,1.86,
CCTACTGGGGCAAAGGTCATTGATTCCAATGCTC,4.69,5.21,2.93,4.78,0.406,12,10,9.73,11.1,
TGAATGAGGTTTAAGATCAGGGAACGTGGCGTCG,-0.267,-0.0856,-0.566,-0.625,-0.285,0.663,1.49,0.74,1.15,
TGACTGAGGTTAAAGATCAGGGAACGTGGCGTCG,2.91,2.35,-0.224,1.69,-0.22,3.09,3.98,2.03,3.59,
ATATGTAGGTTACATCCGGGTCTTTCAGGCTATG,0.415,2.91,0.384,1.23,0.526,4.92,4.07,1.55,3.34,
CGTCCAAGCTCAGCAGGTCAGTGAAAGCGACGTG,-0.394,-0.404,-0.449,0.048,-1.03,-0.464,-0.756,-1.14,-0.879,
CAAACTAGGTCACAGGGGTCAAAGTCCGTGCGTA,7.54,6.48,5.12,6.61,1.67,,8.74,7.69,9.17,
TCGAGAAGGTTACGGGGGCATTCAGGGATGAAGA,4.57,4.21,0.687,5.72,,6.1,5.94,4.28,5.29,5.32
CCGAGTAGGTTACGAGGGGGCATTCATTGCGAAT,2,6.78,1.16,6.12,,2.64,3.26,1.35,2.85,3.42
TCGAGTAGGTTACGGGGTCATTCAGGGATGAAGA,6.23,5.46,1.76,5.33,,8.14,6.68,4.18,5.91,6.21
ATATGTAGGTGAAGGGTCATTCAGGTTGGTTCGC,4.21,4.29,1.74,3.78,1.03,,11.2,11.3,12.7,
TAGCCTAAGTCATGGGCCAGTATACCACGCGAAC,-0.178,-0.0929,-0.218,-0.0253,-0.797,0.437,0.385,-0.251,0.254,
CTTACTGGGCCAAAGGTCATTGATTCCAATGCTC,5.59,5.54,4.28,5.06,0.936,,11.2,14.3,13.6,
TAGCCTAGGTCATGCGGGCCAGTATAGTGTCGGC,3.95,3.16,0.141,1.55,-0.409,1.98,2.32,-0.028,1.01,
CGAACTAGGTCAAAGGTCAGTGAAAGGCGACGTA,7.45,6,2.09,5.55,0.335,,11.3,12.7,14,
TCATATAGGTCAAAGGTGAAAGTCGGTGTGGTAA,7.15,6.06,2.14,5.58,1.91,,9.8,10.4,11.4,
CTATGTAGGTTAAGGGGGTCATTAAGTTTGAAAG,4.76,4.56,2.21,5.86,,8.78,7.7,5.93,8.13,6
TCGAGTAGGTTGCGGGGGCATTCAGGGATGAAGA,2.84,2.17,0.68,4.34,,0.862,2.72,2.32,2.95,2.7
CCGAGTAGGTTACGAGGCGGCATTCAGTGCGAAT,-0.0338,0.596,-0.363,-0.1,,0.984,1.28,-0.404,0.408,1.06
CGGAGTAGGTTACGAGGGGGCATTCAGTGCGAAT,3.18,7.21,1.72,6.48,,4.95,5.18,2.85,4.32,4.04
CCGATTAGGTTACGAGGGGGCATTCAGTGCGAAT,2.54,7.34,1.59,6.42,,1.45,2.96,0.437,2.32,3.29
CCGAGTAGGTTACCAGGGGGCATTCAGTGCGAAT,2.76,7.81,3.59,6.85,,2.1,3.31,0.696,2.27,3.43
AGTCAAATTTCACTAGGTAACGTAAGATTCAGCT,-0.177,-0.14,-0.0488,0.0425,0.175,0.5,0.334,0.197,-0.0408,

Sequence,PBM binding z-score [1],PBM binding z-score [2],PBM binding z-score [3],PBM binding z-score [4],PBM binding z-score [5],PBM binding z-score [6],PBM binding z-score [7],PBM binding z-score [8],PBM binding z-score [9],PBM binding z-score [10]
CCGAGTAGGTTACGAGGGGGCAGTCAGTGCGAAT,2.18,6.39,0.422,5.55,,2.19,3.18,0.853,2.04,3.14
ACTAGTTGGTCAGCTGAGGTCACACTCAATTCGG,3.79,3.19,2.29,3.64,0.527,1.23,1.94,0.159,1.26,
TTTAGTTGGTCAAAGGTCACACACTCGAAATGCG,6.28,5.76,3.99,5.54,1.9,,10.6,11.3,11.6,
TTACCAAGGTGAAAGGTCATTGATGCACGCCTTG,6.65,6.17,4.61,5.39,1.12,,9.21,9.49,10.9,
CCTAGCAGACCAATCTGGGTCACTCAAGGCTTGA,0.219,0.374,-0.629,0.514,-1.09,1.8,2.09,0.195,1.21,
CCGAGTCGGTTACGAGGGGGCATTCAGTGCGAAT,0.716,4.66,1.26,4.05,,-0.00257,0.709,-0.212,0.329,1.74
TGAATGAGGTTAAAGGTCAGGGAACGTGGCGTCG,7.23,6,2.34,5.35,1.05,,9.95,12.2,12.1,
CCTGCTAGTTCAATGGTCAGCTAAAGCAGCTCGC,-0.115,0.171,-0.297,0.044,-0.17,-0.523,0.0511,-0.764,-0.0476,
TCGAGTAGGTTACGGGGGCATACAGGGATGAAGA,2.72,2.52,0.664,4.86,,6.1,5.69,3.56,5.05,4.48
CCTTACGGGTCTCTCCAGGTTATAGCATCGGAGT,0.0576,2.63,0.136,0.0193,-0.526,-0.0815,-0.225,-0.385,-0.47,
CCGAGTAGGTTACGAGGGCGCATTCAGTGCGAAT,0.0416,1.77,-0.35,0.425,,2.6,2.55,-0.0123,1.62,1.72
TCATATAGGTAAAAGGTCAAAGTCGGTGTGGTAA,6.77,6.41,4.99,5.78,2.43,,10.5,10.9,12.4,
CTATGTAGGTTAAGGCGGTCATTCAGTTTGAAAG,1.17,2.21,1.95,1.37,,4.29,4.25,1.38,3.3,3.24
TCTTGTAGGTCAAAGGTTAAGAAAGCCGAAGCCT,7.08,6.11,2.09,5.26,1.73,,10.7,11.9,12.2,
CGAACTAGTTCAAGGACAGTGAATCTCCGCACGC,0.282,0.229,-0.253,-0.107,-0.693,,0.0328,-0.735,-0.0258,
CGAACTAGGTCAAAGGGCAGTGAAAGGCGACGTA,5.16,3.62,-0.00961,2.68,-0.302,,10.2,10.2,11.2,
CTATGTAGGTTAAGAGGGTCATTCAGTTTGAAAG,2.95,3.05,1.07,2.93,,5.88,5.47,2.95,4.99,4.89
CAAACTAGGTCACCGTAAGGTCAAAGTCCGCATG,6.58,6.1,5.47,5.55,1.46,9.41,7.89,5.84,7.64,
TCTCGGAGGACACGAAAGGTCTGAGCTCGACATC,0.119,-0.119,-0.569,-0.279,-0.889,0.108,1.01,1.92,1.49,
CTATGTAGGTTAAGGGGATCATTCAGTTTGAAAG,0.585,0.973,0.126,2,,5.97,5.5,3.3,4.86,3.77
TTGAGTAGGTTACGGGGGCATTCAGGGATGAAGA,3.06,3.3,1.18,5.2,,7.11,6.44,4.81,5.83,4.63
CCGACTGGGGCAAAGGTCACCATACTCAGTACGA,4.94,4.64,1.94,4.54,-0.206,,10,12.4,11.1,
CTATGTACGTTAAGGGGGTCATTCAGTTTGAAAG,4.34,4.93,2.68,6.5,,3.31,5.19,3.25,4.57,5.53
CTATGTAAGTTAAGGGGGTCATTCAGTTTGAAAG,4.5,4.34,2.4,6.24,,3.92,5.21,2.84,4.55,5.31
TCGAGTTGGTTACGGGGGCATTCAGGGATGAAGA,2.61,2.2,0.889,4.62,,1.84,2.84,2.24,2.63,2.89
TCGAGTAGGTTACGGGGGCATTCAGGGATGAAGA,2.79,2.81,0.777,5.02,,5.95,5.71,3.3,5.07,4.38
